Results from PubChem BioAssay (NCI).
Compounds without any hit were thinned out: in the full panel of roughly 79,000, 15% have a hit. No stated cut-off is given here; in the data, active means growth inhibition above about 70%; inactive means the rest.

Tests used:
[1] = NCI Yeast Anticancer Drug Screen. Data for the rad50 strain (AID 155);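 further: 0% = growth of vehicle-only cultures of the same strain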; conditions: S. cerevisiae rad50 strain growth inhibition; at 50.0 µM; hits give high values
Outline: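 Relative growth inhibition (compound vs vehicle) was measured in yeast with a defined repair-gene alteration.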

[2] = NCI Yeast Anticancer Drug Screen. Data for the mec2-1 strain (AID 157); conditions: S. cerevisiae mec2-1 strain, at 50.0 µM, hits give high values
Outline: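 Yeast mec2-1 mutant treated with compound. Readout: growth inhibition vs vehicle controls.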

[3] = NCI Yeast Anticancer Drug Screen. Data for the sgs1 mgt1 strain (AID 161);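 further: 0% = growth of cultures given vehicle only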; conditions: S. cerevisiae sgs1 mgt1 strain, at 50.0 µM, hits give high values
Outline: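 Inhibition of yeast growth, normalised to vehicle-treated controls, is reported for a strain bearing genetic alterations in DNA damage repair.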

[4] = NCI Yeast Anticancer Drug Screen. Data for the cln2 rad14 strain (AID 165);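 further: 0% = growth equal to vehicle treated cultures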; conditions: S. cerevisiae cln2 rad14 strain, at 50.0 µM, hits give high values
Outline: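 cln2 rad14 yeast strain; compound exposure; growth inhibition read vs vehicle controls.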

[5] = NCI Yeast Anticancer Drug Screen. Data for the bub3 strain (AID 167); conditions: S. cerevisiae bub3 mutant strain, at 50.0 µM, hits give high values
Outline: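 Screening used yeast with an engineered genetic alteration affecting cell cycle control. Compound-exposed cultures were compared with vehicle cultures, and reduced growth was taken as inhibition.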

[6] = NCI Yeast Anticancer Drug Screen. Data for the mlh1 rad18 strain (AID 175); conditions: S. cerevisiae mlh1 rad18 strain growth inhibition; at 50.0 µM; hits give high values
Outline: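 Yeast w/ defined DNA-repair lesions; compound exposure; growth vs vehicle controls → % inhibition.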

Measured: growth inhibition

CCCCNCC1C(O)CCC2CN3CCc4c([nH]c5ccccc45)C3CC21 (stereo not given)
inactive: [1] 15.9% | [2] 5.85% | [3] 11.3% | [4] 9.9% | [5] 6.05% | [6] 16.9%

CC(C)CC/C(=N\NC(N)=O)C1CCOCC1
inactive: [1] -3.1% | [2] 14.2% | [3] 9.25% | [4] -7.2% | [5] -0.05% | [6] -3.85%

CC(C)(C)c1cc(-c2cc(C(C)(C)C)n(-c3ccccc3)n2)nn1-c1ccccc1
inactive: [1] -22.6% | [2] -26.9% | [3] -17.3% | [4] 16% | [5] -31.4% | [6] -27.2%

Oc1c(C(O)N2CCOCC2)cc(C(O)N2CCOCC2)c(O)c1O (stereo not given) (tested in a mixture with another compound)
inactive: [1] -3.3% | [2] -11.1% | [3] -17% | [4] -16.2% | [5] -3.15% | [6] 9.75%

O=C(O)c1ccccc1N=N/C(=N\Nc1ccccc1C(=O)O)c1ccnc2ccccc12
inactive: [1] 37.5% | [2] 10% | [3] 29.3% | [4] 11.2% | [5] 2.8% | [6] 26.9%

Cc1cc(N(CCC#N)CCC#N)ccc1/C=C1\N=C(c2cc([N+](=O)[O-])ccc2Cl)N(c2cccc(Cl)c2)C1=O
inactive: [1] -19.4% | [2] -20.2% | [3] -23.9% | [4] -7.6% | [5] -6.05% | [6] -29.2%

O=C(CNc1ccccc1)c1ccc(O)c(C(=O)O)c1 (tested in a mixture with another compound)
inactive: [1] -8.5% | [2] -12.3% | [3] -11.3% | [4] -5.35% | [5] -0.7% | [6] 0.95%

c1ccc2oc(C34OC5CC(CC(C5)O3)O4)nc2c1
inactive: [1] 24.8% | [2] 13.2% | [3] 21.9% | [4] 11.1% | [5] 0.5% | [6] 10%

C[C@]12CC[C@@H]3c4ccc(O)cc4CC[C@H]3[C@@H]1CC[C@@H]2OP(=O)(O)O
inactive: [1] -0.15% | [2] -9.95% | [3] -37.1% | [4] -27.4% | [5] -6.45% | [6] -16.6%

Cc1cc2c(C(C)C)c(O)c(O)c(C=Nc3ccc(-c4ccccc4)cc3)c2c(O)c1-c1c(C)cc2c(C(C)C)c(O)c(O)c(C=Nc3ccc(-c4ccccc4)cc3)c2c1O
inactive: [1] -24.2% | [2] -10.4% | [3] -24.2% | [4] -15.2% | [5] -8.5% | [6] -7.4%

CCCCCCCCCCCC(=O)N(CCOC(=O)c1ccccc1)CCc1ccccc1
inactive: [1] 32.6% | [2] 9.45% | [3] 16.6% | [4] 19.2% | [5] -3.2% | [6] 24.5%

O=C1c2[nH]c3ccccc3c2CN1CCc1ccccc1
inactive: [1] -2.4% | [2] -15.9% | [3] 4.7% | [4] -14.5% | [5] -4.45% | [6] -5.1%

COc1ccc2oc(=O)[nH]c2c1
inactive: [1] 5.3% | [2] -3.95% | [3] 9.9% | [4] 13.1% | [5] -6.9% | [6] -4.5%

Nc1c(C(=O)Nc2cccc3c2C(=O)c2ccccc2C3=O)ccc2c1C(=O)c1ccccc1C2=O
inactive: [1] 35.1% | [2] 10.1% | [3] 43.3% | [4] 26.7% | [5] 2.75% | [6] 24%

Cc1nc(-c2ccc([N+](=O)[O-])cc2)cn2c1nc1ccccc12
inactive: [1] -26.9% | [2] -33% | [3] -34.1% | [4] -67.6% | [5] -4.25% | [6] -17.8%

COCCCNC1=C(C#N)C(=O)NC(c2cccc([N+](=O)[O-])c2)S1 (stereo not given)
inactive: [1] -9.7% | [2] -27.4% | [3] 1.75% | [4] 7.85% | [5] -9.8% | [6] -32.7%

O=C(O)c1c(Br)c(Br)c(Br)c(Br)c1C(=O)Nc1ccccc1F
inactive: [1] 7% | [2] -3.3% | [3] 7.55% | [4] 20.2% | [5] 4% | [6] 12.4%

CCC(C)NS(=O)(=O)c1ccc(Cl)cc1 (stereo not given)
inactive: [1] 18.4% | [2] 9.55% | [3] 6.45% | [4] 8.6% | [5] 5.85% | [6] 3.7%

COCCCOC(=O)COc1ccccc1
inactive: [1] -11.3% | [2] -45.5% | [3] -8.65% | [4] -12.8% | [5] 11.9% | [6] -13.5%

CCOC(NC(=O)CC)(C(F)(F)F)C(F)(F)F
inactive: [1] 4.3% | [2] -24.6% | [3] -49.9% | [4] -3.4% | [5] 1.85% | [6] -36.9%

CCC(=O)C(CCN(C)C)c1ccccc1 (stereo not given)
inactive: [1] -10.4% | [2] -0.85% | [3] 9.9% | [4] -22.6% | [5] -11.1% | [6] -7.9%

CC(OC(=O)CC(c1ccccc1)N1CCCCC1)c1ccccc1 (stereo not given)
inactive: [1] 64.7% | [2] 1.3% | [3] 41.1% | [4] 5.3% | [5] 57.5% | [6] 33.9%

CCCCc1ccccn1
inactive: [1] -9.1% | [2] 4.15% | [3] 14.1% | [4] -42.5% | [5] 7.4% | [6] 16.9%

CC(C)=NC(C(=O)O)C(C)(C)S (stereo not given)
inactive: [1] -17.6% | [2] -15.2% | [3] -18.1% | [4] -12.3% | [5] -62% | [6] -17.1%

O=C1CCCCCCCCCCC1Sc1ccccc1 (stereo not given)
inactive: [1] -23.2% | [2] -36.6% | [3] -6.8% | [4] 3.1% | [5] 7.3% | [6] -28.9%

CC(C)(O)C(O)COc1c2c(cc3oc(=O)ccc13)OCO2 (stereo not given)
inactive: [1] 26.3% | [2] 3.5% | [3] 18.9% | [4] -1.35% | [5] 31.9% | [6] 25.6%

O=C(CC(O)(C(F)(F)F)C(F)(F)F)c1cccs1
inactive: [1] 3.65% | [2] 15.4% | [3] 3.75% | [4] -34.9% | [5] -5.15% | [6] 7.5%

CC(=O)Nc1ccc(F)c(N)c1
inactive: [1] -3.2% | [2] -13.2% | [3] 8.7% | [4] -11.9% | [5] -9.1% | [6] 15.1%

CCOC(=O)c1nnc(-c2ccccc2)nc1Cl
inactive: [1] -2.55% | [2] 3.45% | [3] 0.15% | [4] -12.9% | [5] 3.7% | [6] 4%

CCOC(=O)C(=C/C=C/NCCc1c[nH]c2ccccc12)C(=O)OCC
inactive: [1] -23.1% | [2] -44.5% | [3] -20.8% | [4] -10.2% | [5] -15.2% | [6] -26.2%

CCc1ccccc1NC(=O)/C(CC(=O)c1c(C)n([O-])c2ccccc2[n+]1=O)=N\NS(=O)(=O)c1ccc(C)cc1
inactive: [1] -18.8% | [2] -8.25% | [3] -12.3% | [4] 12.7% | [5] 7.25% | [6] 2.5%

N#Cc1ccccc1C#N
inactive: [1] -0.8% | [2] -5% | [3] -7.7% | [4] -13.9% | [5] -4.7% | [6] -0.4%

[O-][n+]1ccccc1/C=C/c1cccc[n+]1[O-]
inactive: [1] -30.1% | [2] -31.1% | [3] -7.55% | [4] -22% | [5] -0.85% | [6] -18.4%

CC1=NN(c2ccccc2)C(=O)/C1=C(\[O-])c1ccccc1.CC1=NN(c2ccccc2)C(=O)/C1=C(\[O-])c1ccccc1.CC1=NN(c2ccccc2)C(=O)/C1=C(\[O-])c1ccccc1.[Fe+3]
inactive: [1] 1.8% | [2] -5.75% | [3] -15.1% | [4] -16.7% | [5] -2.9% | [6] 4.45%

COC(=O)C(/C(=N/NC(=O)c1ccncc1)C(=O)Nc1ccccc1OC)c1nc2ccc(Cl)cc2[nH]c1=O (stereo not given)
inactive: [1] 5.8% | [2] -6% | [3] -11% | [4] -38% | [5] -17.7% | [6] 11.4%

Cn1c(N)c(/C=C/C(=O)Oc2ccccc2)c(=O)n(C)c1=O
inactive: [1] 49.7% | [2] 18.4% | [3] 16.5% | [4] 16.8% | [5] -8.8% | [6] -43.1%

COC1OC(CO)C(OC(=O)Nc2ccccc2)C(OC(=O)Nc2ccccc2)C1O (stereo not given)
inactive: [1] -16.9% | [2] -10.7% | [3] -1.4% | [4] -38.1% | [5] 2.7% | [6] -8.15%

Cc1ccccc1NC(=O)Nc1ccc(Nc2ccccc2)cc1
inactive: [1] -6.5% | [2] 32.2% | [3] 9.95% | [4] -11.6% | [5] 5.95% | [6] 25.5%

CC([C@H]1CC[C@H]2[C@@H]3CC=C4C[C@@H](O)CC[C@]4(C)[C@H]3CC[C@]12C)C(O)(c1ccccc1)c1ccccc1 (stereo not given in full)
inactive: [1] 40.9% | [2] 19.8% | [3] 43.4% | [4] 37.6% | [5] 23.4% | [6] 25.2%

O=C1C=C/C(=N/c2ccc(O)o2)c2ccccc21
inactive: [1] 36.8% | [2] 52.3% | [3] 20.1% | [4] 8.4% | [5] 17.8% | [6] 60%
